# Tb PYK inh: qHTS of Trypanosoma Brucei Inhibitors; TbPYK enzyme, Kinase-Glo Plus ATP luminescence, 45 min; AID 624173, 2012; 410,000 tested, 0.12% active; pyruvate kinase (Trypanosoma brucei), Q57TT1; Potency, µM (doses to about 76.8 µM), inactives show at the highest dose activity, negative = inhibition, actives largely listed as inhibitors; also: % is scaled to controls: 0 for no effect and ±100 for the full control effect; nearly all actives have a fitted effect of over 50% in size
#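 TbPYK + substrate in 50 mM TEA pH 7.2, 100 mM KCl, 10 mM MgCl2, 0.05% BSA, 0.01% Tween-20; cpd pinned; ADP 130 uM final; 45 min RT; Kinase-Glo Plus 10 min; luminescence endpoint.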
# SARS PLpro yeast: qHTS of Yeast-based Assay for SARS-CoV PLP; S. cerevisiae expressing SARS-CoV PLpro, growth rescue; Potency, µM (top dose mostly 32.9 µM), inactives show top-dose activity, positive = growth rescue, hits mostly activators; 330,000 tested, 0.19% active; calls by dose curve; also: 0% is about no effect; nearly all actives have a fitted effect of over 55% in size
# RE007 growth inh: qHTS Assay for Inhibitors of the HIV-1 protein Vpr | Potency, µM (series often up to 92.2 µM), without a hit: top-dose activity change, negative = less growth, usual class: inhibitors | S. pombe RE007 Vpr strain, BacTiter-Glo ATP luminescence, 24 h | AID 651644, 2012 | 360,000 tested, 0.21% active; active = well fitted falling curve with a large enough effect; inconclusive = small, poorly fitted or top-dose-only effect; inactive = no such curve, though single readings can be large or run the other way; also: % is scaled to controls: 0 for no effect and ±100 for the full control effect; nearly all actives have a fitted effect of over 50% in size
#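 Fission yeast RE007 carrying one integrated HIV-1 vpr copy, seeded at OD 0.01 in PMG+AL medium with 23 nL pinned compound. Grown 24 h at 30 degrees; viability read by BacTiter-Glo luminescence after 5 min.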
# Sm TGR inh: qHTS Assay for the Inhibitors of Schistosoma Mansoni Peroxiredoxins. Schistosoma mansoni thioredoxin glutathione reductase (TGR), Q962Y6. purified TGR, DTNB reduction, TNB absorbance 405 nm. Potency, µM (top dose mostly 114 µM), for the others: at the highest dose activity change, negative = inhibition, most hits filed as inhibitors. 360,000 tested, 3% active; also: % is scaled to controls: 0 for no effect and ±100 for the full control effect; nearly all actives have a fitted effect of over 60% in size
#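 TGR 20 nM + NADPH 100 uM (dispensed conc.), cpd preinc 15 min RT; start with NADPH (500 uM addition) then DTNB (15 mM addition). Kinetic TNB absorbance, 405 nm filter. Four-parameter Hill fit across titration.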
# AmpC inh detg: qHTS Inhibitors of AmpC Beta-Lactamase (assay with detergent); P00811; 370,000 tested, 0.041% active; AID 485294, 2010; Potency, µM (titrated, usually from 114 µM), without a hit: at the highest dose activity change, negative = inhibition, actives largely listed as inhibitors; AmpC hydrolysis of nitrocefin, absorbance 480 nm, 0.01% Triton;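 also: 0% = no-compound wells and -100% = no-enzyme wells; nearly all actives have a fitted effect of over 25% in size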
# Target sequence (P00811 whole entry, looked up): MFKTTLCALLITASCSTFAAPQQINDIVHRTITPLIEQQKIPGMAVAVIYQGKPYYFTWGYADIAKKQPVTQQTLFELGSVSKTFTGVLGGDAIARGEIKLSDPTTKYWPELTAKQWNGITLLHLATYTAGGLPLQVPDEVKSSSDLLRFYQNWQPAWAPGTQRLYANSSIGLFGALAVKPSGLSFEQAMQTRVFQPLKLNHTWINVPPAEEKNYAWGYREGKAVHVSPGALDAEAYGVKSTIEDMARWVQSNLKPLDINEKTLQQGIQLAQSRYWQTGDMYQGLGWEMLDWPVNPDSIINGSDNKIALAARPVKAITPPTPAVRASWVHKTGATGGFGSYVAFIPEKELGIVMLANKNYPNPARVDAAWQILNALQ
#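 AmpC (5.3 nM in the dispensed reagent) in 20 mM phosphate pH 7.0 with 0.01% (detergent screen) or 0.0001% Triton X-100 was preincubated with compounds for 15 min at room temperature. Nitrocefin was then added from an 800 uM solution, and hydrolysis was followed at 480 nm.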
# AmpC no deterg: qHTS Inhibitors of AmpC Beta-Lactamase (assay without detergent). AmpC nitrocefin hydrolysis, absorbance 480 nm, 0.0001% Triton. Potency, µM (titrated, usually from 57.1 µM), for the others: top-dose activity change, negative = inhibition, most hits filed as inhibitors. 330,000 tested, 0.52% active. AID 485341, 2010;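 also: plate controls were no compound for no effect and no enzyme for full effect; nearly all actives have a fitted effect of over 20% in size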
#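 AmpC (5.3 nM in the dispensed reagent) in 20 mM phosphate pH 7.0 with 0.01% (detergent screen) or 0.0001% Triton X-100 was preincubated with compounds for 15 min at room temperature. Nitrocefin was then added from an 800 uM solution, and hydrolysis was followed at 480 nm.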
# An asterisk follows results filed as active; ? = inconclusive; / = not tested or not shown; [ ] = another dose, or the depositor's remark. Only some compounds are listed: those with a hit (about 3.3% of all), similar ones and a draw of the others. Unless noted, calls follow the shape of the dose curve; as a rule, active = well fitted curve in the direction sought with a large enough effect; inconclusive = small, poorly fitted or top-dose-only effect, or another doubt; inactive = no such curve, though single readings can be large; an effect the other way counts as inactive or inconclusive. Potency is read from the fitted curve at half-maximal effect.
SMILES,Tb PYK inh,SARS PLpro yeast,RE007 growth inh,Sm TGR inh,AmpC inh detg,AmpC no deterg
CCCC(=O)Nc1ccc2c(c1)C(=O)NC2=O,-8%,-3%,8%,0%,-16%,45µM*
CC1=C(c2ccc(C(C)C)cc2)S(=O)(=O)N=C1N1CCC(C(=O)NCCc2ccco2)CC1,-2%,/,/,-17%,1%,/
CC(=O)Nc1cccc(NC(=S)Nc2cccc(Cl)c2Cl)c1,2%,-1%,-7%,/,-1%,-41%
CNC(CC(=O)c1ccc([N+](=O)[O-])cc1)C(Cl)(Cl)Cl (stereo not given),13µM*,-107%,13µM*,0.45µM*,-12%,-18%
CCC(C)Sc1cc(C(F)(F)F)c(C(=O)Nc2ccc(Cl)cc2)cn1 (stereo not given),5%,-2%,3%,10%,8%,10µM*
COc1ccc(OCC(=O)Nc2cccc(-c3nc4ccccc4s3)c2C)cc1,3%,/,/,-4%,13%,/
CCOc1ccc(NC(=O)c2c(NCc3sccc3C)sc3c2CCCCC3)cc1,-27%,/,/,7.9µM*,2%,/
CCCn1c(/N=C/c2ccccc2O)nc2ccccc21,-1%,0%,-9%,-20%,4%,-12%
CCOC(=O)c1cnc2c(Cl)cc(Cl)cc2c1NCCCN1CCOCC1,4%,-2%,3%,13µM*,?,-3%
CC(/C=C/c1ccc(C)o1)=C\C(=O)O,-17%,-8%,-19%,7.9µM*,-1%,1%
O=C(Cn1nc(-c2ccco2)ccc1=O)Nc1cc(Cl)ccc1Cl,-13%,2%,10%,5.6µM*,-16%,-14%
COc1ccc(-c2nc(CS(=O)CC(=O)NCc3ccco3)c(C)o2)cc1 (stereo not given),2%,15%,6%,0%,?,2%
Cc1nnc(SCC2=C(C(=O)O)N3C(=O)C(NC(=O)c4cccc(F)c4F)C3SC2)s1 (stereo not given),-6%,0%,14%,10µM*,2%,-17%
CC(=O)C1=C(O)C(=O)N(CCCN2CCOCC2)C1c1ccccc1[N+](=O)[O-] (stereo not given),-17%,-1%,-13%,45µM*,-6%,-22%
COc1cccc(CNC(=O)c2ccc3c(c2)sc2nc(-c4ccccc4)cn23)c1OC,-6%,/,/,-1%,21%,/
Cc1csc2nc(COC(=O)c3ccc(NC(=O)C(C)C)cc3)cc(=O)n12,-25%,/,/,0%,1%,/
Cc1c(NC(=O)C(C)OC(=O)/C=C/c2ccco2)c(=O)n(-c2ccccc2)n1C (stereo not given),-6%,-2%,6%,45µM*,2%,-5%
CCOc1ccc(C(=O)Nc2ccc(OCc3cc(=O)n4cccc(C)c4n3)cc2)cc1,-2%,/,/,-2%,-5%,/
CC(=O)N1c2ccccc2NC2=C(C(=O)CCC2)C1c1ccco1 (stereo not given),-1%,0%,9%,35µM*,-2%,13%
O=C(CNC(=O)c1ccccc1)OC(C(=O)c1ccccc1)c1ccccc1 (stereo not given),2%,?,-8%,-3%,2%,-37%
CC(C)OC(=O)c1nn2c(C(F)(F)F)cc(-c3ccc(Br)o3)nc2c1Br,-5%,7%,-9%,20µM*,?,-23%
CCn1c(SCC(=O)NCc2ccco2)nnc1C(C)C,-6%,6%,-19%,0%,3%,5%
O=c1oc2ccccc2c2c1C1O[C@](c3ccsc3)(Cc3c1ccc1ccccc31)O2,/,-12%[6.58 µM],/,8.9µM*,?,?
COc1cc(Cl)c(C)cc1NC(=O)c1c(C)oc2nc(C)nc(N3CCCC3)c12,2%,/,/,15%,13%,/
COc1ccc(/C=N/n2c(-c3n[nH]c4c3CCC4)n[nH]c2=S)cc1,?,-1%,0%,1%,-9%,-38%
COc1cccc(C(=O)n2nc(-c3ccco3)nc2NCc2cccs2)c1,-1%,/,/,-26%,17%,/
Cc1cn(S(=O)(=O)c2ccc(F)c(Cl)c2)cn1,-7%,/,/,-4%,6%,/

# Compound activity deposited in PubChem by National Center for Advancing Translational Sciences (NCATS).
